In paper PMC5540273 (PLoS ONE, 2017):

How the values were obtained:
Details in all cases: concentration: 1 μM, replicates: in singlicate; n = 1
[1] = system: T1, LKB1
T1 construct: gene STK11

[2] = system: T2, LOK
T2 construct: gene STK10

[3] = system: LRRK2
[4] = system: LTK
[5] = system: LYN
[6] = system: T3, LZK
T3 construct: gene MAP3K13

[7] = system: MAK
[8] = system: MAP3K15
[9] = system: MAP3K1
[10] = system: MAP3K2
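Also: KINOMEscan kinase panel screen.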

Structure (SMILES) | %Inh [1] [%] | %Inh [2] [%] | %Inh [3] [%] | %Inh [4] [%] | %Inh [5] [%] | %Inh [6] [%] | %Inh [7] [%] | %Inh [8] [%] | %Inh [9] [%] | %Inh [10] [%]
Nc1nc(-c2ccccn2)c(-c2ccnc3ccccc23)s1 [GW548057] | 8 | 0 | 0 | 0 | 0 | 51 | 12 | 11 | 10 | 0
CSc1ccc(NC2=C(c3ccccc3Cl)C(=O)NC2=O)cc1 [SB-342411] | 12 | 2 | 0 | 7 | 0 | 0 | 0 | 0 | 14 | 0
Cl.c1ccc(Cn2ncc3cc(Nc4ncnc5ccccc45)ccc32)cc1 [GW273749] | 0 | 0 | 0 | 0 | 0 | 0 | 33 | 0 | 7 | 0
Nc1nc(-c2cccnc2)c(-c2ccnc3ccccc23)s1 [GW684083] | 15 | 0 | 0 | 0 | 72 | 14 | 10 | 0 | 6 | 0
CSc1nn2c(=O)cc(N3CCOCC3)nc2n1Cc1cccc(Cl)c1Cl [GSK2347225] | 0 | 0 | 0 | 4 | 10 | 0 | 24 | 0 | 6 | 1
C[C@@H]1CCN(C(=O)CO)C[C@@H]1N(C)c1ncnc2[nH]ccc12 | 0 | 5 | 0 | 27 | 8 | 10 | 0 | 0 | 0 | 0
CS(=O)(=O)CCNCc1ccc(-c2ccc3ncnc(Nc4ccc(OCc5ccccc5)c(Cl)c4)c3c2)o1.Cl [GW574783] | 0 | 58 | 22 | 25 | 0 | 26 | 12 | 5 | 15 | 0
Clc1ccc(-c2cc(-c3c[nH]nc3-c3ccccn3)ccn2)cc1 [GW681251] | 0 | 30 | 46 | 0 | 0 | 0 | 14 | 0 | 26 | 3
FC(F)(F)c1cc(Nc2nccc(-c3c(-c4ccc(Cl)cc4)nn4ncccc34)n2)ccc1Cl [GW829351] | 0 | 6 | 0 | 0 | 0 | 0 | 0 | 0 | 0 | 0
Fc1cccc(COc2ccc(Nc3ncnc4nn5ccccc5c34)cc2Cl)c1 [GW689066] | 14 | 0 | 31 | 0 | 0 | 16 | 0 | 0 | 0 | 8
Cc1ccc(NC(=O)c2cccc(C#N)c2)cc1-c1ccc(C(=O)Nc2ccncc2)cc1 [GSK1398463] | 0 | 0 | 28 | 0 | 69 | 0 | 36 | 0 | 12 | 0
Cl.Cn1ccc(-c2cccc(Nc3ccnc4cc(-c5nccs5)ccc34)c2)n1 [GW525701] | 0 | 72 | 0 | 0 | 0 | 48 | 0 | 0 | 10 | 0
COc1ccc(Nc2nccc(N3CCC(NC(=O)c4cccc(NC(C)=O)c4)C3)n2)cc1 (stereo not shown) [GSK1379732] | 22 | 0 | 0 | 0 | 0 | 46 | 14 | 0 | 0 | 0
Nc1nc(-c2ccc3c(N)n[nH]c3c2)cc(N2CCC[C@@H](C(=O)Nc3ccccc3)C2)n1.O=C(O)C(F)(F)F.O=C(O)C(F)(F)F [GSK2288359] | 6 | 0 | 0 | 15 | 0 | 0 | 29 | 2 | 15 | 0
Oc1ccc2ncnc(Nc3ccc(OCc4ccccc4)cc3)c2c1 [GI262866] | 0 | 0 | 48 | 82 | 0 | 0 | 13 | 20 | 5 | 0
O=C(Nc1ccccc1)Nc1ccc(Oc2ccc3nccn3n2)cc1 | 0 | 39 | 0 | 0 | 0 | 0 | 0 | 0 | 0 | 0
CNc1nccc(-c2c(-c3ccc(F)cc3)ncn2CCCN2CCOCC2)n1 [SB-222516] | 0 | 0 | 0 | 0 | 0 | 0 | 0 | 0 | 21 | 5

Structure (SMILES) | %Inh [1] [%] | %Inh [2] [%] | %Inh [3] [%] | %Inh [4] [%] | %Inh [5] [%] | %Inh [6] [%] | %Inh [7] [%] | %Inh [8] [%] | %Inh [9] [%] | %Inh [10] [%]
c1ccc(-c2ccc3c(-c4ccnc(Nc5ccc6c(c5)OCCO6)n4)cnn3n2)cc1 [GW818941] | 0 | 17 | 29 | 0 | 0 | 0 | 100 | 11 | 1 | 0
OCCOCCn1ccc2ncnc(Nc3ccc(Oc4cccc(Cl)c4)c(Cl)c3)c21 | 24 | 74 | 0 | 0 | 19 | 0 | 0 | 0 | 0 | 0
FC(F)(F)c1ccc(-c2nn3ncccc3c2-c2ccnc(Nc3cccc(C(F)(F)F)c3)n2)cc1 [GW828205] | 0 | 16 | 17 | 0 | 0 | 0 | 22 | 0 | 0 | 0
Cl.Fc1ccccc1COc1ccc(Nc2ncnc3ccc(-c4nnc(C(F)(F)F)o4)cc23)cc1Cl [GW424170] | 12 | 0 | 0 | 0 | 0 | 0 | 10 | 0 | 0 | 0
Cn1cc(-c2ccc3c(c2)CCN3C(=O)Cc2cccc(C(F)(F)F)c2)c2c(N)ncnc21 [GSK2606414] | 0 | 0 | 43 | 15 | 0 | 0 | 0 | 0 | 3 | 9
Nc1n[nH]c2nnc(-c3ccccc3)cc12 [SB-517389] | 0 | 0 | 0 | 0 | 69 | 0 | 0 | 0 | 9 | 5
Cn1ccc2ncnc(Nc3ccc(Oc4cccc(Cl)c4)c(Cl)c3)c21 | 0 | 55 | 5 | 11 | 4 | 0 | 26 | 11 | 29 | 17
Nc1nccc2scc(-c3ccc4c(c3)CCN4C(=O)Cc3cc(F)ccc3F)c12 [GSK2587663] | 14 | 0 | 9 | 2 | 0 | 0 | 8 | 0 | 7 | 23
Clc1cccc(-c2nc(Nc3ccncc3)c3ccccc3n2)c1 [GW873004] | 28 | 59 | 0 | 6 | 0 | 0 | 0 | 0 | 0 | 0
Cl.Cl.c1ccc(-c2cc3ccncc3cc2OC2CCNCC2)cc1 [GSK1122999] | 3 | 0 | 0 | 24 | 38 | 0 | 28 | 0 | 19 | 13
CCc1nc(-c2cccc(C)c2)c(-c2ccnc(NC(=O)c3ccccc3)c2)s1 | 0 | 11 | 3 | 10 | 8 | 42 | 16 | 2 | 2 | 0
Cc1ccc(O)cc1Nc1cc(C(F)(F)F)nc2ccc(-c3ccncc3)cc12 [GW630823] | 0 | 5 | 0 | 0 | 1 | 0 | 7 | 0 | 0 | 1
Fc1cccc(COc2ccc(Nc3ncnc4cc[nH]c34)cc2Cl)c1 | 0 | 29 | 9 | 18 | 0 | 20 | 9 | 50 | 21 | 11
COc1ccc(NC(=O)Nc2ccc(C)c(-c3ccc(C(=O)Nc4ccncc4)cc3)c2)cc1 [GSK1398475] | 0 | 0 | 0 | 7 | 34 | 0 | 10 | 0 | 0 | 0
Cc1cc(N2CCC(NS(=O)(=O)c3ccc(F)cc3)CC2)nc(Nc2cccc(C#N)c2)n1.O=C(O)C(F)(F)F [GSK1653537] | 0 | 0 | 20 | 5 | 0 | 0 | 17 | 3 | 7 | 60
CS(=O)(=O)CCNCc1nc(-c2ccc3ncnc(Nc4ccc(OCc5cccc(F)c5)c(Cl)c4)c3c2)cs1.Cl [GW583340] | 17 | 20 | 0 | 0 | 0 | 0 | 23 | 0 | 0 | 0
COc1cc2c(Nc3cccc(NC(=O)c4ccccc4)c3)ncnc2cc1OCCCN1CCOCC1 [GSK223810] | 0 | 10 | 0 | 0 | 90.3 | 0 | 0 | 0 | 0 | 6
